{"source": "the supplement of paper PMC10981050", "note": "Counter-ions that a name gives are not always drawn.", "data": [{"system": "OCI-AML2", "experiment": "cell viability relative to vehicle control; higher = less cytotoxic", "conditions": "10 µM; SRSF2 genotype: P95H/wt", "method_in_brief": "(§1)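 Each screen used CRISPR-edited mutant and wild-type clones from four leukaemia lines. Compounds were acoustically dispensed at a single 10 µM dose, and CellTiter-Glo luminescence was read after 48 h with the supernatant first removed. Viability was analysed in Genedata Screener and given as percent of the on-plate vehicle control.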", "units": {"cell viability": "%"}, "values": [{"compound": "CS(=O)(=O)Nc1cc2occ(NC=O)c(=O)c2cc1Oc1ccccc1", "note": "[Iguratimod]", "cell viability": 117}, {"compound": "Cc1ccnc(NS(=O)(=O)c2ccc(N)cc2)n1", "note": "[Sulfamerazine]", "cell viability": 107}, {"compound": "CC(=CCNc1ncnc2nc[nH]c12)CO", "note": "[Trans-Zeatin]", "cell viability": 104}, {"compound": "CCCC(CCC)C(=O)O", "note": "[Valproic acid sodium salt (Sodium valproate)]", "cell viability": 89.8}, {"compound": "C[C@]1(COc2ccc(N3CCC(Oc4ccc(OC(F)(F)F)cc4)CC3)cc2)Cn2cc([N+](=O)[O-])nc2O1", "note": "[Delamanid]", "cell viability": 83.8}, {"compound": "COc1ccc(CCC(=O)Nc2nc3ccc(Cl)cc3s2)cc1OC", "cell viability": 91.4}]}, {"system": "OCI-AML2", "experiment": "cell viability relative to vehicle control; higher = less cytotoxic", "conditions": "10 µM; SRSF2 genotype: wt/wt", "method_in_brief": "as §1", "units": {"cell viability": "%"}, "values": [{"compound": "CO[C@H]1/C=C/O[C@@]2(C)Oc3c(C)c(O)c4c(O)c(c(/C=N/N5CCN(C6CCCC6)CC5)c(O)c4c3C2=O)NC(=O)/C(C)=C\\C=C\\[C@H](C)[C@H](O)[C@@H](C)[C@@H](O)[C@@H](C)[C@H](OC(C)=O)[C@@H]1C", "note": "[Rifapentine]", "cell viability": 57.2}, {"compound": "O=C1NC(=O)/C(=C/c2ccc3c(c2)OC(F)(F)O3)S1", "cell viability": 103}, {"compound": "CCOC(=O)c1ccc(N)cc1", "note": "[Benzocaine]", "cell viability": 94.6}, {"compound": "Cn1nc(C(C)(C)C)cc1C(=O)N[C@@H](Cc1cccc(Cl)c1)C(=O)NCC#N", "note": "[Cathepsin Inhibitor 1]", "cell viability": 95.9}, {"compound": "Cc1c(C(=O)Nc2ccc(N3CCC(N4CCOCC4)CC3)c(C#N)c2)cnn1-c1ccc(Cl)cc1", "cell viability": 11.4}, {"compound": "CCOC(=O)[C@H](CCc1ccccc1)N[C@@H](C)C(=O)N(CC(=O)O)C1Cc2ccccc2C1", "note": "[Delapril Hydrochloride]", "cell viability": 91.6}, {"compound": "CC1(C)[C@@H](O[C@H]2O[C@H](C(=O)O)[C@@H](O)[C@H](O)[C@H]2O[C@@H]2O[C@H](C(=O)O)[C@@H](O)[C@H](O)[C@H]2O)CC[C@]2(C)[C@H]3C(=O)C=C4[C@@H]5C[C@@](C)(C(=O)O)CC[C@]5(C)CC[C@@]4(C)[C@]3(C)CC[C@@H]12", "note": "[Ammonium Glycyrrhizate]", "cell viability": 99}, {"compound": "CCNC(=O)c1noc(-c2cc(C(C)C)c(O)cc2O)c1-c1ccc(CN2CCOCC2)cc1", "note": "[Luminespib (AUY-922, NVP-AUY922)]", "cell viability": 20.7}, {"compound": "C=CCc1cc(OC)c(O)c(C(=O)NCCO)c1", "note": "[Alibendol]", "cell viability": 112}, {"compound": "CN1CCN(Cc2ccc(Nc3ncc(Cl)c(Nc4ccccc4S(=O)(=O)N(C)C)n3)cc2)CC1", "cell viability": 10.3}, {"compound": "CC(C[N+](C)(C)C)OC(N)=O", "note": "(centres undefined) [Bethanechol chloride]", "cell viability": 98.2}, {"compound": "CC1=CC(=O)[C@@H]2C[C@H]1C2(C)C", "note": "[(-)-Verbenone]", "cell viability": 96.3}, {"compound": "C[C@@H](Nc1cc(F)cc(F)c1)c1cc(C(=O)N(C)C)cc2c(=O)cc(N3CCOCC3)oc12", "cell viability": 37.4}, {"compound": "Cc1nc2cccc(N)c2c(=O)n1C1CCC(=O)NC1=O", "note": "(centres undefined) [Avadomide(CC-122)]", "cell viability": 169}, {"compound": "CN1Cc2c(ccc3c2OCO3)[C@@]2(C)[C@@H](O)Cc3cc4c(cc3[C@@H]12)OCO4", "note": "[Corynoline]", "cell viability": 13}, {"compound": "COc1ccc(Oc2cc(NCCC(F)(F)F)c3ncc(-c4ccc(C(=O)NC5CC5)c(C)c4)n3n2)c(F)c1F", "cell viability": 72.9}, {"compound": "O=[N+]([O-])c1ccc(Sc2cccc[n+]2[O-])c2nonc12", "cell viability": 0.27}, {"compound": "CC(=O)N1CCN(c2ccc(NC(=O)Cc3cnc(-c4ccnc(F)c4)c(C)c3)nc2)CC1", "cell viability": 94.6}, {"compound": "C[C@@H]1CC[C@H]2C(C)(C)[C@H]3C[C@@]12CC[C@@]3(C)O", "note": "[Cedrol]", "cell viability": 112}, {"compound": "CNC(=O)c1ccc(N2C(=S)N(c3cnc(C#N)c(C(F)(F)F)c3)C(=O)C23CCC3)cc1F", "cell viability": 88.1}, {"compound": "C=C1[C@@H]2CC[C@@H](C2)C1(C)C", "note": "[Camphene]", "cell viability": 97.1}, {"compound": "CCCCCCCCC(=O)O", "note": "[Nonanoic acid]", "cell viability": 97}, {"compound": "CC1(C)S[C@@H]2[C@H](NC(=O)[C@H](NC(=O)N3CCNC3=O)c3ccccc3)C(=O)N2[C@H]1C(=O)O", "note": "[Azlocillin sodium salt]", "cell viability": 91.8}, {"compound": "COc1cc2ncnc(Nc3ccc(F)c(Cl)c3)c2cc1NC(=O)/C=C/CN1CCCCC1", "cell viability": 37.2}, {"compound": "O=C1NS(=O)(=O)c2ccccc21", "note": "[Saccharin]", "cell viability": 103}, {"compound": "CNC(=O)c1cnn(-c2nc(N)c3ncn([C@@H]4O[C@H](CO)[C@@H](O)[C@H]4O)c3n2)c1", "note": "[Regadenoson]", "cell viability": 119}, {"compound": "CCCc1cc(C(N)=S)ccn1", "note": "[Protionamide (Prothionamide)]", "cell viability": 112}, {"compound": "O=C(c1ccc(Oc2ccccc2)cc1Cl)c1c[nH]c2ncnc(N[C@@H]3CC[C@@H](CO)OC3)c12", "cell viability": 16.1}]}]}
